Values joined by “and” are separate entries in the source; they are usually repeats but may differ in a detail not shown here. Identical values can stand only once. Out of some 2,000 compounds screened, about 250 (12%) were called active. The entries come from a sample that favours actives as a whole. Values without a mark were called inactive. No stated cut-off is given here; in the data, active means hERG blockade below about -20% or above about 20%; inactive means in between.

Chain of Voltage-gated inwardly rectifying potassium channel KCNH2 (Homo sapiens) (Q12809 whole entry, looked up): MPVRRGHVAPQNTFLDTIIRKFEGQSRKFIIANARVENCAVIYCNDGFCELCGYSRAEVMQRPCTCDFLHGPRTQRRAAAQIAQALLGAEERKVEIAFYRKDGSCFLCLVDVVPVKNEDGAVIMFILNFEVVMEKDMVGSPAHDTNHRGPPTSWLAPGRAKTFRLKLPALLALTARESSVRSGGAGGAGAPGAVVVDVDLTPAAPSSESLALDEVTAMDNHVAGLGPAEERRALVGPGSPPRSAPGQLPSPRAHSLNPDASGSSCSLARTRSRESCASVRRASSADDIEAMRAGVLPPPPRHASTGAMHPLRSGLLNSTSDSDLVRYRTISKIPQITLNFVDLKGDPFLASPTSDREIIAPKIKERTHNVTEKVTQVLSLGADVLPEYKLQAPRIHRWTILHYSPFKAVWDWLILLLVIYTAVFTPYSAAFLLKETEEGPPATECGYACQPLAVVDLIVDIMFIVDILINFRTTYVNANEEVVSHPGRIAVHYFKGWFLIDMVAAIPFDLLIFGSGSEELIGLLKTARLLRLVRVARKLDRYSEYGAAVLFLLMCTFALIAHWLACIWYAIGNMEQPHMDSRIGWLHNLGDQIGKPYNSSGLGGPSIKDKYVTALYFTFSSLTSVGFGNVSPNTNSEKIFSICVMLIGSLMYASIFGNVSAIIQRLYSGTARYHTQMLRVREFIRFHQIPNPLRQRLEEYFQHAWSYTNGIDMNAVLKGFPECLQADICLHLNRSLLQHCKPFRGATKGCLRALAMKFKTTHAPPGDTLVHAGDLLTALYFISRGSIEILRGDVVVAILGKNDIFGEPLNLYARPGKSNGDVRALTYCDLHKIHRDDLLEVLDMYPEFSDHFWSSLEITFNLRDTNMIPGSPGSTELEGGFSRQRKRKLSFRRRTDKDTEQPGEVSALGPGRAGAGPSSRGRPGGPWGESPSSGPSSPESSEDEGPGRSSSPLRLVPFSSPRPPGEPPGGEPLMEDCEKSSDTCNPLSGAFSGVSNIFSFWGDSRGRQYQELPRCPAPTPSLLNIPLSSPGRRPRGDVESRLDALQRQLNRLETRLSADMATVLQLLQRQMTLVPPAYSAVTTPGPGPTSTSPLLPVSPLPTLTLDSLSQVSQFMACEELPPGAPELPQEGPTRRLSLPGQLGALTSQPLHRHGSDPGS

The assay addresses Voltage-gated inwardly rectifying potassium channel KCNH2 (Homo sapiens) (UniProt Q12809). Briefly: modulators of KCNH2 ion channel function, cellular (AID 376).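 Further: 0% = buffer alone and 100% = reference blocker.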 The note with it: hERG-expressing cells, channel activity single-concentration screen; concentration not given here. A general note: The hERG channel carries a current that helps repolarise heart muscle cells.
For the molecule `CN1CCC(CN2c3ccccc3Sc3ccccc32)C1` (stereo not given), the hERG blockade is 42.9% (active).
The value for `O=C1c2ccccc2C(=O)c2c1ccc(N1C(=O)c3ccccc3C1=O)c2-c1c(N2C(=O)c3ccccc3C2=O)ccc2c1C(=O)c1ccccc1C2=O` was 15.5%.
The value for `Nc1nc(SCCc2ccccc2)c2[nH]cnc2n1` was -0.569%; that for `CCCCN1CSC(=S)N(Cc2ccccc2)C1` was 13.4%; that for `Oc1c(Br)cc(Br)cc1CN(Cc1cc(Br)cc(Br)c1O)C1CCCCC1` was -7.44%.
The value for `NC(N)=NNC(=O)C(=O)O` was -3.63%.
In the case of `CC1=NN(C(=O)c2ccncc2)C(=O)C1N=Nc1ccc2ccccc2c1` (stereo not given), the hERG blockade is 21.5% (active).
With `CC1(C)OC2COC(c3[nH]nc4c(=O)[nH]c(=O)[nH]c34)C2O1` (stereo not given), the hERG blockade is 16.5%.
The result for `Cn1ncc2c(Cl)ncnc21` reads 12.1%; that for `OCCNC1c2cc(Cl)ccc2-c2c(Cl)cc(Cl)cc21` (stereo not given), 46.9% (active).
For `CC(=NS(=O)(=O)c1ccc(Cl)c(Cl)c1)OCC(C)(C)C`, the hERG blockade was 21.3% (active).
Consider `FC(F)(F)c1cccc(-c2nc3nc(Cl)c(Cl)nc3[nH]2)c1`, for which the hERG blockade was -24% (active).
For the molecule `CCC(N)(C(=O)O)C(C)C` (stereo not given), the hERG blockade is -13.5%.
In the case of `O=Nc1c(O)[nH]c2ccccc12.O=Nc1c(O)[nH]c2ccccc12.[Cu]`, the hERG blockade was 0.0535%.
In the case of `Oc1c(C(O)(c2ccccc2)c2ccc3ccccc3c2O)ccc2ccccc12`, the hERG blockade is 50.7% (active).
For the molecule `CCCCNS(=O)(=O)c1n[nH]c(=O)[nH]c1=O`, the hERG blockade was -14.2%.
Consider `O=C(O)c1nc2nc(Cl)c(Cl)nc2[nH]1`, for which the hERG blockade was 6.64%.
As to `CC(=O)OC1CCC2(C)C(=CCC3C2CCC2(C)C(C(C)C(=O)O)CCC32)C1` (stereo not given), the hERG blockade was -4.67%.
Consider `CN(C)CC1CCC2=C(C1=O)C(c1ccc(Cl)c(Cl)c1)C1=C(CCC(CN(C)C)C1=O)O2` (stereo not given), for which the hERG blockade was 24.7% (active).
The result for `CC12CCC(=O)C=C1CCC1C2CCC2(C)C(C(=O)COS(=O)(=O)c3ccc(Br)cc3)CCC12` (stereo not given) reads 17%; that for `c1c[nH]c(CN2CCOCC2)n1`, 2.23%.
In the case of `C[n+]1cccc(C=Cc2ccc3cccc(O)c3n2)c1`, the hERG blockade is 48.1% (active).
As to `CC(CCC(=O)O)C1CCC2C3C(O)CC4CC(O)CCC4(C)C3CC(O)C12C` (stereo not given), the hERG blockade was 5.61%.
The result for `Oc1ccc(Cl)cc1C=Nc1cnc2ccccc2c1` reads 9.11%.
In the case of `Nc1ncnc2c1ncn2C1OC(CO)C(O)C1N` (stereo not given), the hERG blockade was 13.4%.
The value for `Cn1c(=O)c2c(nc(Cc3ccccc3)n2CC(=O)O)n(C)c1=O` was 11.6%; that for `O=C1CCC(c2ccccc2)=NN1c1nc2ccccc2s1` was -9.74%.
For `CN(C)c1ccc(C(=C2C=CC(=[N+](C)C)C=C2)c2ccccc2)cc1`, the hERG blockade is 40.6% (active).
The result for `CC(C)N1CCN(c2ccncc2S(=O)(=O)N2CCCCC2)CC1` reads 4.4%; that for `O=C(O)CNc1ccc(C(=O)O)cc1`, 1.76%.
As to `O=C(O)c1c(-c2nccc3ccccc23)[nH]c(-c2ccccc2)c1S(=O)(=O)O`, the hERG blockade was -1.08%.
The result for `CC(=N[O-])C(C)=N[O-].CC(=N[O-])C(C)=N[O-].C[CH-]C(C)O.[Co].c1ccncc1` reads -3.56%.
The value for `CCOc1ccc2c(ccc(C=Cc3cc(C)c4cccnc4c3O)[n+]2C)c1` was 37% (active); that for `O=C(O)c1cscc1Cc1cccs1` was -9.17%.
Turning to `CC(=Cc1ccc(Cl)cc1)C(C)(C)C(=O)O`, the hERG blockade is -2.46%.
The value for `COC(=O)CCC(C)C1CCC2C3CCC4CC5CCC4(C)C3(O5)C(Br)C(Br)C12C` (stereo not given) was 5.42%.
The result for `Cc1ccc(S(=O)(=O)OC2CC(C(C)(C)C)CCC2c2ccccc2)cc1` (stereo not given) reads 2.36%; that for `Cc1n[nH]c2ccccc2c1=O`, -1.27%.
The result for `CCN(CC)CC(O)c1ccc2ccc3ccccc3c2c1` (stereo not given) reads -73.4% (active); that for `O=C(O)CCC(=O)c1ccc2ccc3cccc4ccc1c2c34`, -66.6% (active); that for `Cn1c(=O)c2[nH]c(CCS)nc2n(C)c1=O`, 5.6%.
With `CC(=N[N-]C(=[SH+])SCc1ccccc1)c1ccccn1.[Cl][Cu]`, the hERG blockade was 3.22%.
The value for `N=C(N)SCCc1ccccn1` was -2.29% and 1.24%; that for `CN1CCN(CCCNN)CC1` was -5.53%.
Consider `CN(C)CCCc1c2ccccc2nc2ccc(Cl)cc12`, for which the hERG blockade is 35.2% (active).
The value for `CCC(=O)Nc1ncnc2ncn(C(=O)CC)c12` was 12.6%; that for `Nc1ccn(C2OC(COP(=O)(O)O)C(O)C2O)c(=O)n1` (stereo not given) was -9.61%.
Regarding `O=C(O)C1C(C(=O)Nc2ccc3c(c2)Cc2ccccc2-3)C2(Cl)C(Cl)=C(Cl)C1(Cl)C2(Cl)Cl` (stereo not given), the hERG blockade is 10.6%.
The result for `Cc1nc(N)nc2ccccc12` reads 1.82%; that for `COc1cc2c(cc1O)C(c1cc(O)c(O)c(OC)c1)C(O)(C(=O)O)C(CO)C2O` (stereo not given), -2.14%; that for `O=C(Nc1ccc(-c2cn3ccccc3n2)cc1)c1cc(Br)ccc1O`, 6.36%.
In the case of `CCC(C)(C)c1ccc(Oc2cccc(C(=O)O)c2)cc1`, the hERG blockade was -10.7%.
With `Clc1ccccc1NN(Cc1ccccn1)c1ccccc1Cl`, the hERG blockade is 7.97%.
The value for `O=C(O)CSc1cc(-c2ccccc2)nc2ccccc12` was -16.2%; that for `O=C(O)c1cccc(N=Nc2c(S(=O)(=O)O)ccc3c2C(=O)c2ccccc2C3=O)c1O` was 6.27%.
The value for `NC(=[SH+])[N-]N=Cc1ccccn1.O=S(=O)([O-])O.[Fe]` was 8.22%.
The result for `C[N+]1(CCN=C=NC2CCCCC2)CCOCC1` reads 4.24%.
Consider `O=C(O)c1ccc(Oc2nc3ccccc3s2)cc1`, for which the hERG blockade is 1.79%.
The result for `CC(N)C(C)Cc1ccccc1` (stereo not given) reads 8.67%; that for `Cn1c(=O)c2[nH]c(C3CC(=O)CC(c4nc5c([nH]4)c(=O)n(C)c(=O)n5C)N3)nc2n(C)c1=O` (stereo not given), -8.89%; that for `O=C(O)C1(C(=O)O)CCN(S(=O)(=O)c2ccccc2)CC1`, -10%.
The result for `O=C(O)CSc1ccc(N=C=S)cc1` reads 3.98%.
The value for `O=C1OC2(c3ccc(O)cc3Oc3cc(O)ccc32)c2c1c(-c1ccccc1)c(-c1ccccc1)c(-c1ccccc1)c2-c1ccccc1` was -2.77%.
As to `O=C(O)C(Cc1ccc(O)c([N+](=O)[O-])c1)N1C(=O)c2ccccc2C1=O` (stereo not given), the hERG blockade is -10.2%.
The result for `O=[N+]([O-])c1ccc2c(c1)c(S(=O)(=O)O)cc1nonc12` reads -6.88%.

(Values after PubChem BioAssay AID376 (PDSP, 2006).)
